Data from the supplement of paper PMC10849652.
The full data set covers some 7,900 targets. This sample favours those with a hit. About 0.6% of all pairs of compound and target were hits.

Columns and labels:
Experiment in all cases: log2 fold change, soluble protein after heating vs DMSO (PISA); higher = thermal stabilisation; K562 cells, 10 uM, 30 min; active = over 0.2 and 3.5 SD of the protein, either way, in both replicates (recomputed)
[1] = compound: COC1=CC=C(C=C1)CN2C=CC3=C2C=C(C=C3)C(=O)NO
Procedure, shortened: (§1)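 Values are thermal stability changes relative to control samples and are taken from duplicates. They are stated as log2 fold changes. Before quantification by TMTpro 16plex LC-MS/MS with equalised channel sums, K562 cells at 2×10^6 cells/mL were treated with 10 μM compound for 30 min, heated in aliquots for 3 min across 48°C-58°C, pooled, extracted in PBS with 0.5% NP-40 at 4°C, and centrifuged at 21,000xg for 90 min to give the soluble supernatant.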

zotarolimus = compound: CO[C@H]1C[C@@H]2CC[C@@H](C)[C@@](O)(O2)C(=O)C(=O)N2CCCC[C@H]2C(=O)O[C@H]([C@H](C)C[C@@H]2CC[C@H](n3cnnn3)[C@H](OC)C2)CC(=O)[C@H](C)/C=C(\C)[C@@H](O)[C@@H](OC)C(=O)[C@H](C)C[C@H](C)/C=C/C=C/C=C/1C [zotarolimus]
Procedure, shortened: as §1

idasanutlin = compound: COc1cc(C(=O)O)ccc1NC(=O)[C@@H]1N[C@@H](CC(C)(C)C)[C@](C#N)(c2ccc(Cl)cc2F)[C@H]1c1cccc(Cl)c1F [idasanutlin]
Procedure, shortened: as §1

alisertib = compound: COc1cc(Nc2ncc3c(n2)-c2ccc(Cl)cc2C(c2c(F)cccc2OC)=NC3)ccc1C(=O)O [alisertib]
Procedure, shortened: as §1

[2] = compound: COc1cc2nc(-c3cc(F)ccc3O)nc(N[C@@H]3CNC[C@H]3C(C)(C)O)c2cc1OC
Procedure, shortened: as §1

[3] = compound: COc1cccc2cc(-c3nc([C@H]4CC[C@H](C(=O)O)CC4)n4ncnc(N)c34)[nH]c12
Procedure, shortened: as §1

lapatinib = compound: CS(=O)(=O)CCNCc1ccc(-c2ccc3ncnc(Nc4ccc(OCc5cccc(F)c5)c(Cl)c4)c3c2)o1 [lapatinib]
Procedure, shortened: as §1

crizotinib = compound: C[C@@H](Oc1cc(-c2cnn(C3CCNCC3)c2)cnc1N)c1c(Cl)ccc(F)c1Cl [crizotinib]
Procedure, shortened: as §1

[4] = compound: C[C@@H]1COCCN1C2=NC(=NC(=C2)C3(CC3)S(=O)(=O)C)C4=C5C=CNC5=CC=C4
Procedure, shortened: as §1

[5] = compound: C[C@H](C1=CC=C(C=C1)C(=O)NC2=C3C=CNC3=NC=C2)N
Procedure, shortened: as §1

duvelisib = compound: C[C@H](Nc1ncnc2nc[nH]c12)c1cc2cccc(Cl)c2c(=O)n1-c1ccccc1 [duvelisib]
Procedure, shortened: as §1

tozasertib = compound: Cc1cc(Nc2cc(N3CCN(C)CC3)nc(Sc3ccc(NC(=O)C4CC4)cc3)n2)n[nH]1 [tozasertib]
Procedure, shortened: as §1

[6] = compound: Cc1cc(SCc2sc(-c3ccc(C(F)(F)F)cc3)nc2C)ccc1OCC(=O)O
Procedure, shortened: as §1

doramapimod = compound: Cc1ccc(-n2nc(C(C)(C)C)cc2NC(=O)Nc2ccc(OCCN3CCOCC3)c3ccccc23)cc1 [doramapimod]
Procedure, shortened: as §1

ispinesib = compound: Cc1ccc(C(=O)N(CCCN)[C@@H](c2nc3cc(Cl)ccc3c(=O)n2Cc2ccccc2)C(C)C)cc1 [ispinesib]
Procedure, shortened: as §1

filanesib = compound: CON(C)C(=O)N1N=C(c2cc(F)ccc2F)S[C@@]1(CCCN)c1ccccc1 [filanesib]
Procedure, shortened: as §1

gefitinib = compound: COc1cc2ncnc(Nc3ccc(F)c(Cl)c3)c2cc1OCCCN1CCOCC1 [gefitinib]
Procedure, shortened: as §1

pictilisib = compound: CS(=O)(=O)N1CCN(Cc2cc3nc(-c4cccc5[nH]ncc45)nc(N4CCOCC4)c3s2)CC1 [pictilisib]
Procedure, shortened: as §1

[7] = compound: CS(=O)(=O)c1ccc(-c2cnc(N)c(C(=O)Nc3ccccc3)n2)cc1
Procedure, shortened: as §1

gandotinib = compound: Cc1cc(Nc2cc(CN3CCOCC3)c3nc(C)c(Cc4ccc(Cl)cc4F)n3n2)n[nH]1 [gandotinib]
Procedure, shortened: as §1

Measured: log2 fold change

GBE1 (UniProt Q04446)
inactive: [1] 0.048 | zotarolimus 0.045 | idasanutlin 0.002 | alisertib 0.019 | [2] -0.168 | [3] -0.102 | lapatinib -0.022 | [4] -0.054 | [5] 0.193 | duvelisib -0.026 | tozasertib -0.001 | [6] 0.094 | doramapimod -0.02 | ispinesib -0.286
active: crizotinib -0.565

HDAC7 isoform 5 (UniProt Q8WUI4)
inactive: filanesib 0.121 | zotarolimus 0.054 | idasanutlin 0.024 | alisertib -0.075 | [2] 0.075 | gefitinib -0.015 | [3] 0.046 | lapatinib 0.071 | pictilisib -0.004 | [7] -0.027 | crizotinib -0.013 | [4] 0.016 | duvelisib 0.008 | gandotinib 0.011 | tozasertib -0.03 | [6] 0.028 | doramapimod -0.018 | ispinesib 0.185
active: [5] -0.281

IFNGR1 (UniProt P15260)
UniProt P15260, sequence (P15260 whole entry, looked up): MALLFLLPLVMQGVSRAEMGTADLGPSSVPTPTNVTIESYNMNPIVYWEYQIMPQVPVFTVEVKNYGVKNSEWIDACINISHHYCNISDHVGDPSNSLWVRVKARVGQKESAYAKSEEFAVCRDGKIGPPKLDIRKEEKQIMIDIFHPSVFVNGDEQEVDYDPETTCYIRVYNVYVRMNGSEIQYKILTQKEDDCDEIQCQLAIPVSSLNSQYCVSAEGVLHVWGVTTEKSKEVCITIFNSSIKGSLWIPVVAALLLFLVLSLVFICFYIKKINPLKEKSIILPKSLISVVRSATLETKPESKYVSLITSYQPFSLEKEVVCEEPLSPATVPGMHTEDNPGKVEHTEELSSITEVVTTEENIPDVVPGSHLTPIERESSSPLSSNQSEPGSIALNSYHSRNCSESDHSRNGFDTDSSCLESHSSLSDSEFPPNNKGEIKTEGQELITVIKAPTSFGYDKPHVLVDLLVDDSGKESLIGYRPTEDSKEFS
inactive: filanesib 0.091 | zotarolimus -0.067 | idasanutlin 0.105 | alisertib -0.09 | [2] 0.207 | gefitinib 0.097 | [3] 0.143 | lapatinib -0.058 | pictilisib -0.085 | [7] 0.135 | [4] -0.1 | [5] 0.068 | duvelisib -0.059 | gandotinib -0.053 | tozasertib -0.19 | [6] -0.162 | ispinesib -0.041

FAT2 (UniProt Q9NYQ8)
inactive: [1] 0.247 | zotarolimus 0.104 | alisertib 0.208 | [2] 0.031 | [3] -0.024 | lapatinib -0.089 | pictilisib -0.497 | crizotinib -0.148 | [4] 0.131 | [5] 0.306 | duvelisib 0.372 | gandotinib -0.149 | tozasertib -0.184 | [6] 0.121 | doramapimod 0.006 | ispinesib -0.006

FUNDC1 (UniProt Q8IVP5)
UniProt Q8IVP5, sequence (Q8IVP5 whole entry, looked up): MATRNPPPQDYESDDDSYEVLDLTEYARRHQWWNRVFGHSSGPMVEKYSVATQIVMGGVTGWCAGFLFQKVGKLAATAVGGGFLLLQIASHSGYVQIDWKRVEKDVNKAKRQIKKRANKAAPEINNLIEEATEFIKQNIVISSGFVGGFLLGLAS
inactive: filanesib -0.193 | alisertib 0.011 | [2] -0.138 | [3] 0.172 | lapatinib 0.101 | [7] 0.046

GID4 (UniProt Q8IVV7)
UniProt Q8IVV7, sequence (Q8IVV7 whole entry, looked up): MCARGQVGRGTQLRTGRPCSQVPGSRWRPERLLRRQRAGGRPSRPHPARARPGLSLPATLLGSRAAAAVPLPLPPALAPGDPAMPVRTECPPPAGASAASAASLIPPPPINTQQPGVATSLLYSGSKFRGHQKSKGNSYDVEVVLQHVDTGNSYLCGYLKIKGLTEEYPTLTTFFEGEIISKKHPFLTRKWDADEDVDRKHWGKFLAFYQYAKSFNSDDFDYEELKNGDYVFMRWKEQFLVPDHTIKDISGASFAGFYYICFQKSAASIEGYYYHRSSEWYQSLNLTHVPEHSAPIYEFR
inactive: filanesib -0.089 | zotarolimus 0.013 | idasanutlin -0.023 | alisertib -0.074 | [2] 0.097 | gefitinib -0.067 | [3] 0.01 | lapatinib -0.14 | pictilisib 0.024 | [7] 0 | [4] 0.054 | [5] -0.006 | duvelisib 0.009 | gandotinib 0.034 | tozasertib 0.052 | [6] 0.032 | ispinesib 0.044

FGG (UniProt P02679)
UniProt P02679, sequence (P02679 whole entry, looked up): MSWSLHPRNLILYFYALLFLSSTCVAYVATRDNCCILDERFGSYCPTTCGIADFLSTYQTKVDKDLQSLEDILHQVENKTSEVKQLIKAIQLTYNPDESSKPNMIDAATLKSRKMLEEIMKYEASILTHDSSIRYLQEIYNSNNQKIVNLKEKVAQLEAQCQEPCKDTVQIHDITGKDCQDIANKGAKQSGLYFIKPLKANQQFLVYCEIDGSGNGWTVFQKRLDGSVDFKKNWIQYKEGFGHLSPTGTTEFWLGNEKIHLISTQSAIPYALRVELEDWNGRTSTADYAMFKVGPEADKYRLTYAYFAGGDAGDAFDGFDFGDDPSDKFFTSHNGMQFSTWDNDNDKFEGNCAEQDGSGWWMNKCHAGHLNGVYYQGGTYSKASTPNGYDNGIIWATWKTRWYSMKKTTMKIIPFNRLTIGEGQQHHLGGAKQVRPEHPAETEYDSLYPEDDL
inactive: [2] -0.068 | lapatinib -0.001 | pictilisib -0.367 | gandotinib -0.153 | ispinesib -0.052

HNRNPK isoform 3 (UniProt P61978)
inactive: [1] -0.025 | filanesib 0.077 | alisertib -0.063 | gefitinib -0.066 | [3] 0.005 | pictilisib 0.057 | [7] -0.056 | crizotinib -0.009 | [4] -0.237 | duvelisib 0.038 | gandotinib -0.082 | tozasertib 0.004 | [6] -0.037 | doramapimod 0.05 | ispinesib 0.014

HEATR3 (UniProt Q7Z4Q2)
inactive: [1] 0.027 | filanesib 0.007 | zotarolimus -0.004 | alisertib 0.099 | [2] -0.083 | gefitinib 0.072 | [3] 0.046 | lapatinib 0.004 | pictilisib -0.134 | [7] -0.001 | crizotinib -0.171 | [4] 0.094 | [5] 0.123 | duvelisib 0.078 | gandotinib -0.377 | tozasertib 0.065 | [6] 0.146 | doramapimod 0.011 | ispinesib -0.006

GOLGA6B (UniProt A6NDN3)
UniProt A6NDN3, sequence (A6NDN3 whole entry, looked up): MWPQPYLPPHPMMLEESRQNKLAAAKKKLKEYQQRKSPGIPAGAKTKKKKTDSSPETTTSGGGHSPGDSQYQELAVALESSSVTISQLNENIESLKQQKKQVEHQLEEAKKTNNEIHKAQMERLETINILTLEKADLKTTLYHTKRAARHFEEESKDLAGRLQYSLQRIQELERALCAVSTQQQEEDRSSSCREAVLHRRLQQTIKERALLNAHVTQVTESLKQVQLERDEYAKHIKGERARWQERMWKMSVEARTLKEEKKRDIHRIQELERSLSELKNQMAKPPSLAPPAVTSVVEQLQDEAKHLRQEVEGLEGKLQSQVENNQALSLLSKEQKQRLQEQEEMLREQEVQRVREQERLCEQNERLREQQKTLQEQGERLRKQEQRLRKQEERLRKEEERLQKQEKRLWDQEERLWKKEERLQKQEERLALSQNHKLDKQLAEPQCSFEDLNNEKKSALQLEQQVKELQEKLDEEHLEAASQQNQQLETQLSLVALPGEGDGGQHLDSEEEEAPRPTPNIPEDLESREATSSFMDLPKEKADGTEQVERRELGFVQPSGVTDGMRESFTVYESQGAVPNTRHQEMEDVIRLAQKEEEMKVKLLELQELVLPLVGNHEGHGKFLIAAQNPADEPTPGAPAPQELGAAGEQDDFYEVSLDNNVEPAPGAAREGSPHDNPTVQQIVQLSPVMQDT
inactive: [1] 0.088 | filanesib -0.115 | alisertib -0.092 | gefitinib 0.012 | [3] 0.102 | pictilisib 0.144 | [7] -0.003 | crizotinib 0.05 | [4] 0.036 | gandotinib 0.404 | doramapimod -0.139

GOLGA8R (UniProt I6L899)
inactive: zotarolimus -0.027 | idasanutlin 0.022 | [2] 0.345 | lapatinib -0.093 | pictilisib 0.01 | crizotinib -0.009 | [5] -0.059 | duvelisib 0.242 | gandotinib 0.324 | tozasertib -0.033 | [6] -0.067 | doramapimod 0.108 | ispinesib -0.038
active: [1] 0.591

FCF1 (UniProt Q9Y324)
UniProt Q9Y324, sequence (Q9Y324 whole entry, looked up): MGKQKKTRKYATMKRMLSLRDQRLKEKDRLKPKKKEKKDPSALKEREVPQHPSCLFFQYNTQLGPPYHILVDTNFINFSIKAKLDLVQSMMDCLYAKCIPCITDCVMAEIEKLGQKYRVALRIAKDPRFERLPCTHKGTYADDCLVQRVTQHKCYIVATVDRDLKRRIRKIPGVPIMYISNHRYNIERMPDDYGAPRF
inactive: [1] -0.026 | filanesib 0.405 | alisertib -0.272 | [2] 0.1 | [3] -0.299 | lapatinib 0.157 | pictilisib -0.262 | [7] 0.06 | crizotinib -0.054 | [4] -0.225 | duvelisib -0.592 | gandotinib 0.155 | tozasertib 0.021 | [6] 0.103 | doramapimod 0.244 | ispinesib -0.095

FMR1 (UniProt Q06787)
inactive: [1] -0.3 | filanesib 0.219 | zotarolimus 0.005 | alisertib -0.023 | [2] 0.286 | [3] 0.322 | lapatinib -0.027 | pictilisib 0.036 | [7] -0.067 | crizotinib 0.151 | [5] 0.199 | gandotinib 0.045 | doramapimod -0.065 | ispinesib -0.022

IDH3A isoform 2 (UniProt P50213)
UniProt P50213, sequence (P50213 whole entry, looked up): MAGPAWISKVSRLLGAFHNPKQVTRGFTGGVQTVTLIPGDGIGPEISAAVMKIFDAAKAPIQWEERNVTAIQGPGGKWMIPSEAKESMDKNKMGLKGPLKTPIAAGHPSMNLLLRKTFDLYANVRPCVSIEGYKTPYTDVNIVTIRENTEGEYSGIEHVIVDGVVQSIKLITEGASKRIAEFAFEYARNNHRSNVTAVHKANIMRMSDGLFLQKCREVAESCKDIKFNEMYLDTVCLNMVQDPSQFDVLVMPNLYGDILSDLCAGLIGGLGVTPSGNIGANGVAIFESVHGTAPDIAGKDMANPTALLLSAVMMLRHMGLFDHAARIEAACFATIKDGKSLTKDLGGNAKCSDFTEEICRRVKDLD
inactive: [1] 0.32 | zotarolimus -0.056 | idasanutlin -0.246 | gefitinib 0.029 | crizotinib -0.206 | [5] -0.016 | tozasertib -0.141 | doramapimod 0.051

HDAC10 (UniProt Q969S8)
UniProt Q969S8, sequence (Q969S8 whole entry, looked up): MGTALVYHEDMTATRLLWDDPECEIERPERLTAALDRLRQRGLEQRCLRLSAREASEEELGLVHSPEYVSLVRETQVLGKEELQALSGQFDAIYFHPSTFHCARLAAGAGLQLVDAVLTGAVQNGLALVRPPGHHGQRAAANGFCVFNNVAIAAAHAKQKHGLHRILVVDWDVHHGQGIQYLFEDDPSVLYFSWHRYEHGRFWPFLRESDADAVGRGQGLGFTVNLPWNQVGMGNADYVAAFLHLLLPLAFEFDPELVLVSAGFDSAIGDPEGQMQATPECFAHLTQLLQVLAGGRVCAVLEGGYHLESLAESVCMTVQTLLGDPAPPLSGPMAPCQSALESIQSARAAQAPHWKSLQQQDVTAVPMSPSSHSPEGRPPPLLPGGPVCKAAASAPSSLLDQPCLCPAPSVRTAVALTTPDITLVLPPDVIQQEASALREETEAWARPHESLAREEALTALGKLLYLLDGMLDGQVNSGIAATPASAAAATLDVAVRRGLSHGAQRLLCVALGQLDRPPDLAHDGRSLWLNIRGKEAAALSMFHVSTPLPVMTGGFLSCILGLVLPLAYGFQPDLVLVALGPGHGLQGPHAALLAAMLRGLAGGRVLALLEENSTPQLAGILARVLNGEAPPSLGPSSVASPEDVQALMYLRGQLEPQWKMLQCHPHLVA
inactive: zotarolimus -0.022 | idasanutlin -0.157 | alisertib -0.264 | [2] 0.049 | gefitinib 0.168 | [3] 0.065 | lapatinib 0.044 | pictilisib 0.084 | [5] -0.045 | duvelisib 0.04 | gandotinib 0.008 | tozasertib -0.113 | [6] 0.042 | ispinesib 0.065

ICMT (UniProt O60725)
UniProt O60725, sequence (O60725 whole entry, looked up): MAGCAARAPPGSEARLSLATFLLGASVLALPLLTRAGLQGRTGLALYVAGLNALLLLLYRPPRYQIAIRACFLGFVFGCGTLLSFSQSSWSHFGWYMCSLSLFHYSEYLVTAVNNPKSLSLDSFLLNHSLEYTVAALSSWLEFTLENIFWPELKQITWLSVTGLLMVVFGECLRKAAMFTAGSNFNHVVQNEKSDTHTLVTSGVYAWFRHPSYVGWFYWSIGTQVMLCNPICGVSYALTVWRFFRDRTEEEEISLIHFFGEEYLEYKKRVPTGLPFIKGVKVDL
inactive: [1] -0.083 | filanesib -0.189 | idasanutlin -0.029 | alisertib -0.046 | [2] -0.112 | gefitinib 0.154 | [3] 0.085 | lapatinib 0.206 | [7] 0.099 | crizotinib 0.074 | [4] 0.331 | duvelisib 0.078 | tozasertib -0.518 | [6] -0.107 | doramapimod 0.01 | ispinesib -0.42

FYB1 isoform 3 (UniProt O15117)
active: duvelisib -0.344
inactive: [1] 0.001 | filanesib 0.06 | idasanutlin -0.106 | alisertib -0.035 | [2] 0.026 | gefitinib 0.103 | [3] 0.134 | lapatinib 0.068 | pictilisib 0.108 | [7] -0.025 | crizotinib -0.11 | [4] 0.046 | gandotinib 0.057 | tozasertib 0.009 | [6] 0.067 | doramapimod 0.021 | ispinesib -0.083

IGF2 isoform 3 (UniProt P01344)
UniProt P01344, sequence (P01344 whole entry, looked up): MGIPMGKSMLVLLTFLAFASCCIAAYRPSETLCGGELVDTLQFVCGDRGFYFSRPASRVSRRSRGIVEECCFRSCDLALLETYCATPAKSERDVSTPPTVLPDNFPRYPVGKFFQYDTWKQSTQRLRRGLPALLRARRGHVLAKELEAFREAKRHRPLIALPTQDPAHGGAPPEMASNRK
inactive: [1] 0.041 | crizotinib -0.07 | duvelisib 0.175 | [6] 0.03 | doramapimod -0.13

HDAC1 (UniProt Q13547)
UniProt Q13547, sequence (Q13547 whole entry, looked up): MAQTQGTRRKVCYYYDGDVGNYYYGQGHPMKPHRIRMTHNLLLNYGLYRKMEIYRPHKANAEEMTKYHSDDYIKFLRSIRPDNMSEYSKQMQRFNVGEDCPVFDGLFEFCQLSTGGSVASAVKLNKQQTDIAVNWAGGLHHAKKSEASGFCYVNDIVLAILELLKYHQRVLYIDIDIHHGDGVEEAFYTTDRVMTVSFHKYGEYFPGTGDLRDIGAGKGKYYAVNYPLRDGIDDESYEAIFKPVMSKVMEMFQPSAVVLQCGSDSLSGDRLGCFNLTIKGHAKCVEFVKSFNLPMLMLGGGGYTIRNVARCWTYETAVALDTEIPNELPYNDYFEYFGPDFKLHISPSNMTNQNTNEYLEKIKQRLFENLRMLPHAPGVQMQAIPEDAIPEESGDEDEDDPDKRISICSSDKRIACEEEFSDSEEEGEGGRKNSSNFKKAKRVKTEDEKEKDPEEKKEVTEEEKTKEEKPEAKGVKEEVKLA
inactive: filanesib 0.059 | zotarolimus -0.019 | idasanutlin -0.023 | alisertib 0.031 | [2] 0 | gefitinib 0.025 | [3] 0.024 | lapatinib 0.141 | pictilisib 0.06 | [7] 0.011 | crizotinib 0.084 | [4] 0.001 | [5] 0.115 | duvelisib 0.045 | gandotinib -0.02 | tozasertib -0.033 | [6] 0.06 | doramapimod -0.018 | ispinesib 0.038

GPD1 (UniProt P21695)
UniProt P21695, sequence (P21695 whole entry, looked up): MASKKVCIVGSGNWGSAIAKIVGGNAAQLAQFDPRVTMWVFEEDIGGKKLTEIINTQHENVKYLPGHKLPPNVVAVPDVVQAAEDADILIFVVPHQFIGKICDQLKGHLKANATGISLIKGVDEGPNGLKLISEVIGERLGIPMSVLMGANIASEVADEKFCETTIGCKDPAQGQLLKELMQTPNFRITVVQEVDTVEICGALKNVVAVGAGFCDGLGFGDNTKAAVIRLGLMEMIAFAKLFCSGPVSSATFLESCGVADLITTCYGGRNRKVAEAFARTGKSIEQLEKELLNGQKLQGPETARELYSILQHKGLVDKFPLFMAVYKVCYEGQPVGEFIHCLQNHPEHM
inactive: filanesib -0.083 | zotarolimus 0.022 | idasanutlin -0.289 | alisertib 0.077 | [2] -0.051 | gefitinib 0.368 | [3] 0.111 | lapatinib 0.015 | pictilisib 0.203 | [7] -0.036 | [4] 0.034 | [5] -0.482 | duvelisib 0.124 | gandotinib 0.094 | tozasertib -0.072 | [6] -0.034 | ispinesib 0.046
